Results on 9 compounds are retold here after PubChem BioAssay (Tox21).

The structures appear in SMILES notation. Unmarked numbers belong to inactive results. Records with an inconclusive call do not appear. The source made the active and inactive calls. Unless noted, the call rests on the fitted dose curve.

A short description of assay [1]: Nuclear factor erythroid 2-related factor 2/antioxidant responsive element (Nrf2/ARE) small molecule agonists: qHTS cell viability counter screen in human keratinocytes (AID 1919968; active means well fitted cell-killing curve with a large enough effect in the repeat runs; further: nearly all actives have a fitted effect of over 55% in size). Summed up:
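In human HaCaT keratinocytes stably expressing an ARE-driven luciferase, compound exposure lasted 23 h at 37 C under 5% CO2. Viable cells are quantified with a protease-based fluorogenic reagent (CellTiter-Fluor) read 1 h after addition.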
A general note: In qHTS, concentration-response curves come from the screen itself.

A short description of assay [2]: Nuclear factor erythroid 2-related factor 2/antioxidant responsive element (Nrf2/ARE) small molecule agonists: luciferase reporter gene qHTS assay in human keratinocytes (AID 1919969). Further: nearly all actives have a fitted effect of over 35% in size. Further: potency means the concentration at half of the fitted maximal effect. Background: In a reporter assay the amount or activity of a reporter protein is the signal.
Assay [3] is described as follows: G protein-coupled receptor (GPCR) small molecule agonists, calcium flux assay: HEK293 wild type cell line counter screen (AID 1920065). Summed up: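 Fluorescence intensity signals activation. After overnight (18 h) culture and a 1 h calcium dye load at 37 C, compounds are added by pin tool and the plate read at 480/540 nm for 3 min in 1 s steps.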
Background: A change in cytosolic calcium serves as a functional read-out for many receptors and channels.

A short description of assay [4]: p53 small molecule agonists, cell-based qHTS assay with human liver microsomes (AID 1963577).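 Further: p53 response element beta-lactamase reporter cells with liver microsomes plus NADPH.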 A digest of the protocol: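 16 h, 37 C exposure of p53RE-bla cells to compounds with human liver microsomes and NADPH (0.5 mg/mL final each); detection via LiveBLAzer mixture, 2 h dark at room temperature.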
Assay [5] is described as follows: p53 small molecule agonists, cell-based qHTS assay with rat liver microsomes (AID 1963578). A digest of the protocol:
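With rat liver microsomes and NADPH present (0.5 mg/mL final each), p53RE-bla cells are treated with compound for 16 h at 37 C. LiveBLAzer detection mixture is then applied for 2 h at room temperature in the dark.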

Assay [6] in a line: p53 small molecule agonists, cell-based qHTS assay with human liver microsomes: qHTS cell viability counter screen (AID 1963579). Further: nearly all actives have a fitted effect of over 45% in size. A digest of the protocol:
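In this multiplexed counter screen, the reporter plates were subsequently treated with CellTiter-Glo so that cell viability, reflected by luminescence, could be recorded for p53RE-bla cells dosed 16 h with compounds under microsomal activation (HLM and NADPH).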

A short description of assay [7]: p53 small molecule agonists, cell-based qHTS assay: qHTS cell viability counter screen (AID 1963581). Further: nearly all actives have a fitted effect of over 45% in size. Summed up: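 Luminescence from CellTiter-Glo, reflecting ATP content, serves as the cytotoxicity measure; it is taken after the 2 h reporter substrate step in HCT-116 p53RE-bla cells dosed for 16 h at 37 C.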
The nature of assay [8]: p53 small molecule agonists, cell-based qHTS assay (AID 1963582; active means well fitted activation curve with a large enough effect in the signal ratio in the repeat runs, not every such curve was filed as active; the % refers to the signal ratio). A digest of the protocol:
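After plating, p53RE-bla cells sat 5 h in the incubator; compounds or DMSO vehicle were pinned in; a 16 h incubation at 37 C followed; FRET substrate was added and, 2 h later at RT, fluorescence was measured.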

For assay [9], the target named is Muscarinic acetylcholine receptor M1 (Homo sapiens) (UniProt P11229). As to the kind of experiment: Cholinergic receptor muscarinic 1 (CHRM1) small molecule antagonists, cell-based qHTS assay (AID 1963588). Further: nearly all actives have a fitted effect of over 40% in size. A digest of the protocol: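 Compounds were tested at 15 concentrations in three independent runs. Dye-loaded CHRM1-CHO cells were exposed 5 min at room temperature before stimulation by acetylcholine added at 50nM. Intracellular calcium was read kinetically on FDSS for 3 min.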

For assay [10] the target is unchanged. Put plainly: Cholinergic receptor muscarinic 1 (CHRM1) small molecule agonists, cell-based qHTS assay (AID 1963589). Further: nearly all actives have a fitted effect of over 35% in size. A digest of the protocol: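 Fluorescent calcium dye reports M1 activation in stably transfected CHO cells. Compounds, 15 concentrations, added after 1 h dye loading at 37 C; kinetic reading at 1 sec intervals.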
A short description of assay [11]: cAMP Responsive Elements (CRE) small molecule agonists, cell-based qHTS assay (AID 1963590). Summed up: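 Compound exposure lasted 3 h at 37 C/5% CO2 in CRE-bla HEK 293T cells grown in assay medium with 10% dialyzed FBS and 25 mM HEPES. Reporter signal came from LiveBLAzer B/G FRET substrate, 2 h, room temperature.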
Assay [12] deals with D(2) dopamine receptor (Homo sapiens) (UniProt P14416). As to the kind of experiment: Dopamine D2 receptor (DRD2) small molecule antagonists, cell-based qHTS assay (AID 1963595; active means well fitted inhibition curve with a large enough effect in the signal ratio in the repeat runs, with a control signal flat; the % refers to the signal ratio). Summed up: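 Antagonist mode in DRD2-HEK293 cells: after compound addition with 0.1 mM Ro20-1724, cells received quinpirole (12 nM) and NKH477 (200 nM) for 30 min at room temperature; HTRF cAMP read after 1 h detection.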

The nature of assay [13]: p53 small molecule agonists, cell-based qHTS assay with rat liver microsomes: qHTS cell viability counter screen (AID 1963580). Further: nearly all actives have a fitted effect of over 45% in size. A digest of the protocol:
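Counter screen for cytotoxicity under metabolic activation: rat liver microsomes and NADPH, 0.5 mg/mL final each, added with compounds to p53RE-bla HCT-116 cells; 16 h at 37 C, then ATP luminescence read.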

Assay [14] deals with 5-hydroxytryptamine receptor 2A (Homo sapiens) (UniProt P28223). As to the kind of experiment: 5-hydroxytryptamine receptor 2A (HTR2A) small molecule antagonists, cell-based qHTS assay (AID 1963586). Further: nearly all actives have a fitted effect of over 45% in size. A digest of the protocol: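 CHO cells stably expressing human HTR2A were plated for 18 h at 37 C, then loaded with calcium dye for 1 h. Compounds were preincubated 5 min at room temperature before DOI (4 nM solution) was added. Kinetic fluorescence was read for 3 min.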

Assay [15] shares this target. Put plainly: 5-hydroxytryptamine receptor 2A (HTR2A) small molecule agonists, cell-based qHTS assay (AID 1963587). Further: nearly all actives have a fitted effect of over 30% in size. A digest of the protocol:
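HTR2A-CHO cells, plated 18 h at 37 C/5% CO2, dye-loaded 1 h at 37 C; compounds in DMSO added by pin tool (agonist mode). Intracellular calcium flux read as kinetic fluorescence on FDSS over 2 min at 1 s intervals.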

The nature of assay [16]: cAMP Responsive Elements (CRE) small molecule antagonists, cell-based qHTS assay (AID 1963591; active means well fitted inhibition curve with a large enough effect in the signal ratio in the repeat runs, not every such curve was filed as active; the % refers to the signal ratio). A digest of the protocol:
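Stimulation used NKH477 at a final 0.25 uM for 3 h in compound-treated CRE-bla HEK293T cells, seeded 18 h beforehand. Reporter activity was measured with LiveBLAzer B/G FRET substrate after 2 h at room temperature.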

Assay [17] addresses Beta-2 adrenergic receptor (Homo sapiens) (UniProt P07550). As to the kind of experiment: Adrenergic beta2 receptor (ADRB2) small molecule antagonists, cell-based qHTS assay (AID 1963592). Further: nearly all actives have a fitted effect of over 50% in size. Further: potency means the concentration at half of the fitted maximal effect. A digest of the protocol: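 Assay format: CHO-ADRB2 cells, 18-20hr seeding at 37C/5% CO2, then compound plus 1nM isoproterenol agonist mix for 0.5hr RT. Homogeneous time-resolved fluorescence cAMP detection after 1hr, expressed as 665/615 nm ratio.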

For assay [18] the target is unchanged. As to the kind of experiment: Adrenergic beta2 receptor (ADRB2) small molecule agonists, cell-based qHTS assay (AID 1963593).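 Further: CHO cells stably overexpressing human ADRB2.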 Summed up: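 CHO cells stably over-expressing ADRB2 were plated overnight at 37C, then dosed with compounds plus a stimulation mix containing 100uM IBMX and 25uM Ro-20-1724 for 0.5hr at room temperature. cAMP was measured by HTRF competition, 1hr.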

The target of assay [19] is D(2) dopamine receptor (Homo sapiens) (UniProt P14416). As to the kind of experiment: Dopamine D2 receptor (DRD2) small molecule agonists, cell-based qHTS assay (AID 1963594). Further: nearly all actives have a fitted effect of over 35% in size. Summed up: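 HEK293 cells stably expressing DRD2 were cultured 24 h at 37 C, then given Ro20-1724 (0.1 mM final) and compounds for 10 min at room temperature. NKH477 (200nM) was then added for 30 min. cAMP was read by HTRF.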

Chain of Beta-2 adrenergic receptor (Homo sapiens) (P07550 whole entry, looked up): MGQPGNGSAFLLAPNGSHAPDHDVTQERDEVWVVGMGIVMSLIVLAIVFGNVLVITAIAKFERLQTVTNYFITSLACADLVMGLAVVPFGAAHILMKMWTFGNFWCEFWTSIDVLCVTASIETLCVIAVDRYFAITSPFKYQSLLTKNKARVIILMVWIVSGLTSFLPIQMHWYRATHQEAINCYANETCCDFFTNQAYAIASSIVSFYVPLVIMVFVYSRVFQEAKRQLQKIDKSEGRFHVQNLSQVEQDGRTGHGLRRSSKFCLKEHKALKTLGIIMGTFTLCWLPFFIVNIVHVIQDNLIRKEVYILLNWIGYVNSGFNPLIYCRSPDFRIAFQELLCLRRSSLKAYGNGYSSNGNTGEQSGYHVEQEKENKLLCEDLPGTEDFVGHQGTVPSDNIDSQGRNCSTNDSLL
Chain of Muscarinic acetylcholine receptor M1 (Homo sapiens) (P11229 whole entry, looked up): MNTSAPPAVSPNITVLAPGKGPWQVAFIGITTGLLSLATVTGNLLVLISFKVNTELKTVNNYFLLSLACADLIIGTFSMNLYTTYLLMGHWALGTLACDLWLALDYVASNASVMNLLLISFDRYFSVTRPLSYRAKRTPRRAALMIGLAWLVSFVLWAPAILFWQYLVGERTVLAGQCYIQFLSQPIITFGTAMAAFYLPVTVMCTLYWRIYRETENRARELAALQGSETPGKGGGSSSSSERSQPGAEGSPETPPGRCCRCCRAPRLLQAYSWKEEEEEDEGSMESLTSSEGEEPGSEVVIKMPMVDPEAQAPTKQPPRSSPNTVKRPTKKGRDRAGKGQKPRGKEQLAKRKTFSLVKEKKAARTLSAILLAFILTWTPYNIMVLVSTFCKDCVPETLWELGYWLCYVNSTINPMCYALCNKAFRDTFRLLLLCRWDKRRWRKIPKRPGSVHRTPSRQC
Chain of 5-hydroxytryptamine receptor 2A (Homo sapiens) (P28223 whole entry, looked up): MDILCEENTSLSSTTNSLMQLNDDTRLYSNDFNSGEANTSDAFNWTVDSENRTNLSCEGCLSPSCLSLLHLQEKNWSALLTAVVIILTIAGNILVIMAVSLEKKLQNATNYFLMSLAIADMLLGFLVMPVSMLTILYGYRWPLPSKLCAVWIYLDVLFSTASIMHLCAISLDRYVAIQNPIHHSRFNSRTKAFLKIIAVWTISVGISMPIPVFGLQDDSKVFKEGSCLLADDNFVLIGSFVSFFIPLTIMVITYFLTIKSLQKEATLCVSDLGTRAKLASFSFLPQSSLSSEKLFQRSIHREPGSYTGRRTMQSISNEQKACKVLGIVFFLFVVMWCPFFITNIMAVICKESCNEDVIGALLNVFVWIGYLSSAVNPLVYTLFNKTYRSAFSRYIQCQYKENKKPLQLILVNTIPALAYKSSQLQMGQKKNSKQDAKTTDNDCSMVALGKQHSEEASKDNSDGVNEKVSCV
Chain of D(2) dopamine receptor (Homo sapiens) (P14416 whole entry, looked up): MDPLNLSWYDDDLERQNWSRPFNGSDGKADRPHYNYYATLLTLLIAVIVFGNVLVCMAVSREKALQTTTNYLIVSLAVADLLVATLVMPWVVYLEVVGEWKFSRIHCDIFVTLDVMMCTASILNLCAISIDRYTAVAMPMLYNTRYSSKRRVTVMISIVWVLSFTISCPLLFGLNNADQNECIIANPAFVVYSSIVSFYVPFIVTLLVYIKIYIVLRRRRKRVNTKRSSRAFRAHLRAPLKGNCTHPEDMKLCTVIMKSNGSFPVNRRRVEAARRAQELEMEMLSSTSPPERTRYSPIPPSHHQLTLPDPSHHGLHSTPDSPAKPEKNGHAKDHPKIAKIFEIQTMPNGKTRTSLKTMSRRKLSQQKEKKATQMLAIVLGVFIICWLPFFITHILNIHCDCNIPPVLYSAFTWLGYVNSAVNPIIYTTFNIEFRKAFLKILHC

As for `CCN(CC)CCc1nc(-c2ccccc2)no1`, the Potency entry in assay [1], in assay [2], in assay [4], in [5], in assay [6] and in assay [7] was “inactive” in each case. For the same compound, the Potency entry in assay [8], in assay [9], in assay [10], in assay [11] and in assay [12] was “inactive” each time. For the same compound, the result in [3] was inactive.
On to `OCCN1C[C@H](O)[C@@H](O)[C@H](O)[C@H]1CO`, for which the Potency entry in assay [1], in assay [2], in assay [5], in assay [6], in assay [13] and in assay [8] was “inactive” in each case. Besides, the Potency result in assay [14], in [15], in [9], in assay [10], in assay [11] and in assay [16] was “inactive” each time. For the same compound, the Potency result in assay [17], in [18] and in [19] was “inactive” each time. In addition, in assay [3], the outcome was inactive.
Consider `O=C(Nc1ccccc1)c1cc([N+](=O)[O-])ccc1Cl`, for which the Potency entry in [1], in assay [4], in assay [5], in assay [6], in [13] and in assay [14] was “inactive” throughout. Further, the Potency result in [15], in [9], in [10], in assay [17], in assay [18] and in assay [12] was “inactive” throughout. Further, in assay [2], the Potency is 61.1 µM (active). For the same compound, the outcome in [3] was inactive.
In the case of `CC(=O)OC(C)(C)Cc1ccccc1`, the Potency result in [1], in assay [2], in assay [4], in assay [6], in assay [13] and in assay [7] was “inactive” throughout. Also, the Potency result in [14], in assay [15], in assay [9], in assay [10], in [11] and in [16] was “inactive” throughout. Also, the Potency entry in [17] and in assay [19] was “inactive” throughout. The result in [3] was inactive.
With `O=C(CCCl)NCc1ccccc1`, the Potency result in [1], in [2], in [4], in assay [5], in assay [13] and in assay [7] was “inactive” throughout. The Potency entry in assay [8], in [14], in assay [15], in assay [9], in assay [11] and in assay [16] was “inactive” throughout. Further, the Potency entry in [17] and in assay [19] was “inactive” throughout. Further, the result in assay [3] was inactive.
As to `Nc1ccc(C(=O)OCCCOC(=O)c2ccc(N)cc2)cc1`, the Potency result in assay [1], in assay [2], in assay [4], in assay [5], in assay [6] and in assay [7] was “inactive” in each case. The Potency entry in assay [8], in [14], in [15], in [9], in assay [10] and in [19] was “inactive” throughout. Moreover, the Potency result in [12] was “inactive”. The outcome in assay [3] was inactive.
Consider `COCCOC(=O)C1=C(C)NC(C)=C(C(=O)OC/C=C/c2ccccc2)C1c1cccc([N+](=O)[O-])c1` (stereo unspecified), for which the Potency result in assay [1], in assay [2], in assay [4], in [6], in assay [13] and in assay [7] was “inactive” in each case. The Potency entry in assay [8], in assay [14], in [15], in [9], in [10] and in assay [11] was “inactive” each time. Also, the Potency result in [16], in [17], in assay [19] and in assay [12] was “inactive” in each case. The outcome in [3] was inactive.
Regarding `C[N+](C)(C)CCOC(=O)CCC(=O)OCC[N+](C)(C)C`, the Potency entry in [1], in assay [2], in [5], in [6], in assay [13] and in [8] was “inactive” in each case. For the same compound, the Potency entry in assay [11], in [17], in assay [19] and in assay [12] was “inactive” each time. In addition, in assay [3], the result was inactive.
For the compound `COC(=O)CCc1ccc(OCC(O)CNC(C)C)cc1` (stereo unspecified), the Potency result in assay [1], in assay [2], in assay [4], in [5], in assay [6] and in assay [7] was “inactive” in each case. In addition, the Potency result in assay [8], in assay [11], in assay [16] and in [12] was “inactive” each time. For the same compound, in [3], the result was inactive. The Potency in assay [17] is 9.44 µM (active).
